Test results from PubChem BioAssay AID489018 (Southern Research Specialized Biocontainment Screening …, 2010).
The campaign covered roughly 2,300 compounds. About 350 (15%) were called active. These entries were drawn from the full list. Potency and affinity values are given separately. Values without a mark were called inactive. How the calls were made is not given here.

Assay: HepG2 cell cytotoxicity, dose response, cytotoxicity control for non-replicating M. tuberculosis project (AID 489018);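 further: HepG2 human liver cells; 100% = vehicle-treated cells and 0% = background signal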
Details: series mostly up to 20 µM; viability: at the top concentration

Compound | viability
O=C1N/C(=N\c2ccccn2)SC1Cc1ccc(Cl)cc1 (configuration not stated) | 106%
COc1cc(/C=C/c2ccc3c([N+](=O)[O-])cccc3n2)ccc1OCC(=O)O | 107%
CCCOc1ccc(-c2nc(C#N)c(NCCCn3ccnc3)o2)cc1 | 98.4%
O=C(CCSc1nnc(-c2ccccc2)o1)N1CCOCC1 | 106% [at 5 µM]
Cc1onc(-c2ccccc2)c1C(=O)O/N=C(\N)c1ccc([N+](=O)[O-])o1 | 97%
O=C(COC(=O)c1ccc(Br)o1)NCCCc1ccccc1 | 102%
Oc1ccccc1Nc1nc(NCC2CCCO2)c2ccccc2n1 (configuration not stated) | 89.7%
O=C(c1ccc([N+](=O)[O-])s1)N1CCN(c2cccc(Cl)c2)CC1 | 82.3%
Cc1ccc(-c2nn(-c3ccccc3)cc2/C=N/NC(=O)c2ccncc2)o1 | 95.2%
NC(N)=N/N=C/c1cn(-c2ccccc2)nc1-c1cccs1 | 92.5% [at 5 µM]
O=c1oc(-c2cccs2)nc2c1cnn2-c1ccccc1 | 94.1%
O=C(N/N=C/c1cccc2nccnc12)c1ccncc1 | 105%
CC(C)(C)Sc1ccc2nc3c(n2c1)CCCC3 | 95%
CCOC(=O)C(Nc1ccc2ccccc2c1)C(=O)OCC | 103%
CC1Cc2ccccc2N1C(=O)COC(=O)c1ccc(Cl)nc1 (configuration not stated) | 108%
Cc1ccc(C(=O)N/N=C/c2ccc([N+](=O)[O-])s2)cc1 | 84.5%

Compound | viability
O=C(N/N=C/c1ccc([N+](=O)[O-])s1)c1cccc(Br)c1 | 101% [at 5 µM]
CCOC(=O)N/N=C\c1ccc([N+](=O)[O-])s1 | 75.2%
O=C(N/N=C/c1ccc([N+](=O)[O-])s1)c1ccncc1 | 119%
O=C(N/N=C/c1ccc([N+](=O)[O-])s1)c1ccccc1 | 89.3%
COC(=O)N/N=C/c1ccc([N+](=O)[O-])s1 | 75.5%
O=C(CNC(=O)c1cccc(F)c1)N/N=C/c1ccc([N+](=O)[O-])s1 | 95.8% [at 5 µM]
CC(C)(C)OC(=O)N/N=C\c1ccc([N+](=O)[O-])s1 | 91%
Oc1oc(-c2ccco2)nc1C=Nc1cccc(Cl)c1 | 107%
CCCCOC(=O)C1CCCC(C(=O)OCCCC)N1 (configuration not stated) | 109% [at 5 µM]
COC(=O)COc1ccc(S(=O)(=O)N2CCCCCC2)cc1 | 111%
O=C(CNC(=O)c1ccco1)OCc1ccc(C(=O)Oc2ccccc2)cc1 | 96.8%
Cn1c(-c2cccc([N+](=O)[O-])c2)cnc1NCc1cccc(F)c1 | 95.6%
Cc1ccc(C)c(-c2csc(NC(=O)c3cnccn3)n2)c1 | 98.1%
O=C(Nc1nnc(-c2ccccn2)o1)c1cccc(Cl)c1 | 89.9% [at 5 µM]
COCCOC(=O)c1c(C)oc2ccc(OC(=O)c3ccco3)cc12 | 106% [at 5 µM]
O=C(Nc1nnc(-c2ccc(Br)cc2)o1)C1=COCCO1 | 99.3% [at 5 µM]
